Six1-Eya2 inh – qHTS Assay for Inhibitors of the Six1/Eya2 Interaction | AID 651725, 2012 | AlphaScreen GST-Six1/His-Eya2 binding, biochemical; active compounds read low | activity change, % (concentration not given with the values) | 360,000 compounds, 0.56% hits | Homeobox protein SIX1 (Homo sapiens) + Protein phosphatase EYA2 (Homo sapiens), …
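Six1/Eya2 binding was read as AlphaScreen signal after compounds were pinned into GST-Six1 plus His-tagged Eya2 (5X stock 250/500 nM) in pH 8.0 Tris/NaCl/TCEP buffer, beads added, then incubated 1 h, 37 C, dark.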
L3MBTL1 inh – qHTS Assay for the Inhibitors of L3MBTL1; Lethal(3)malignant brain tumor-like protein 1 (Homo sapiens), Q9Y468; AlphaScreen L3MBTL1–H3K9me1 peptide binding; Potency, µM (doses to about 57.1 µM), without a hit: at the top dose activity, negative = inhibition, usual class: inhibitors; 230,000 compounds, 0.66% hits; active = well fitted inhibition curve with a large enough effect; inconclusive = small, poorly fitted or top-dose-only effect; inactive = no such curve, though single readings can be large or run the other way; also: potency is read from the fitted curve at half-maximal effect; nearly all actives have a fitted effect of over 60% in size
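AlphaScreen assay: L3MBTL1 (50 nM final) was preincubated 30 min at room temperature with biotinylated H3(1-15)K9me1 peptide (75 nM final), then 30 min with library compounds; streptavidin donor and nickel chelate acceptor beads (10 ug/mL final) added, 30 min dark.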
CtBP-E1A inh – qHTS Assay for Inhibitors of the CtBP/E1A Interaction; CtBP / adenovirus E1A interaction (AlphaScreen); AlphaScreen GST-E1A/His-CtBP binding, 1536-well; active compounds read low; activity change, % (concentration not given with the values); 340,000 compounds, 0.49% hits
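Protein mix (5X: 125 nM each GST-E1A, His-CtBP) was incubated with pinned compound 2 h at 37 deg C in dark, in 50 mM Tris pH 8.0 buffer with 300 mM NaCl. Glutathione donor and nickel acceptor beads followed; AlphaScreen signal read after 1 h.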
JMJD2E inh – qHTS Assay for Inhibitors of Human Jumonji Domain Containing 2E (JMJD2E); JMJD2E catalytic domain, FDH-coupled NADH fluorescence (FDH is formaldehyde dehydrogenase); Potency, µM (doses to about 57.1 µM), for inactives: at the top dose activity change, negative = inhibition, usual class: inhibitors; 230,000 compounds, 1.6% hits; active = well fitted inhibition curve with a large enough effect, not every such curve was filed as active; inconclusive = small, poorly fitted or top-dose-only effect, or another doubt; inactive = no such curve, though single readings can be large or run the other way;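 also: potency is read from the fitted curve at half-maximal effect; 0% = wells with enzyme and -100% = buffer wells without enzyme; nearly all actives have a fitted effect of over 50% in size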
Target sequence (B2RXH2 1-337 limits assumed): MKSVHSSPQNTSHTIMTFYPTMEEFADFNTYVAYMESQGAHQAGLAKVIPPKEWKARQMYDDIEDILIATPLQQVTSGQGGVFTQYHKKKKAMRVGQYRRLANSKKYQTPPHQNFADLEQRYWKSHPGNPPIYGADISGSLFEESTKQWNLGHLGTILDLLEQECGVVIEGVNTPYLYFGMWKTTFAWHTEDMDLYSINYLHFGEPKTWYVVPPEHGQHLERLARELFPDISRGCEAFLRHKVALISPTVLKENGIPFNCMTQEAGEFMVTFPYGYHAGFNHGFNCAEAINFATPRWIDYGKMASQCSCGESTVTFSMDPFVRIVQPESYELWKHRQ
* = called active by the depositor; ? = inconclusive; / = no result given; ! = repeats disagree; [ ] = remark or other dose. This is one part of a sample in which hits are shown more often than they occur. Rule as the data show it, unless noted: active = activity change below about -65%; inconclusive = mostly about -30% to -63%; inactive = weaker than that. Unless noted, % is scaled to controls: 0 for no effect and ±100 for the full control effect.

SMILES	Six1-Eya2 inh	L3MBTL1 inh	CtBP-E1A inh	JMJD2E inh
COC(=O)C(N)CCCN=C(N)N[N+](=O)[O-] (stereo not drawn)	/	/	/	6%
COc1ccc(N2C(=O)/C(=C/c3ccc(N(C)C)o3)C(=O)NC2=S)cc1	22	/	34	/
O=C1/C(=C\c2ccccc2)C[C@@]2(O)[C@H]3Cc4ccc(O)c5c4[C@@]2(CCN3CC2CC2)[C@@H]1O5	/	/	/	-4%
COc1ccc(Cn2c(O)c(/C=N/NC(=O)c3ccccc3)c(=O)[nH]c2=O)cc1	?	-1%	-85*	3%
CC/C=C\C/C=C\C/C=C\C/C=C\C/C=C\CCCC(N)=O	/	/	/	9%
CC(=O)[O][Hg][c]1ccccc1	/	/	/	2.2µM*
O=C(O)CCCCC1SCC2NC(=O)NC21 (stereo not drawn)	3	?	8	-2%
O=C1C=C2C=C[C@@H]3C[C@@]2(O1)[C@H]1CCCCN31	/	/	/	-5%
COC(=O)[C@@H]1C[C@@]2(O)[C@H](O)[C@H](O)[C@H](O)C[C@H]2N1Cc1cccnc1	/	/	/	8%
NC(N)=Nc1ccc2[nH]c3c(c2c1)C[C@@]1(O)[C@H]2Cc4ccc(O)c5c4[C@@]1(CCN2CC1CC1)[C@H]3O5	-7	-9%	-22	10µM*
C[Se]C[C@H](N)C(=O)O	/	/	/	18µM*
Cn1c(SCc2nc3cc(C(=O)O)ccc3c(=O)[nH]2)nnc1C(F)(F)F	0	-12%	3	?
C=CCN1C(=O)NC(=O)/C(=C/c2cnc(SC)nc2)C1=O	0	2%	6	?
O=Cc1ccc(O)c(O)c1	5	1%	-2	4.5µM*
COc1ccc(N2C(=O)NC(=O)/C(=C\c3ccc([N+](=O)[O-])s3)C2=O)cc1	?	22µM*	-21	25µM*
CCCCC/C=C\C/C=C\C/C=C\C/C=C\CCCC(=O)O	/	?	/	28µM*!
COC(=O)c1nc(-c2ccc3c(n2)C(=O)C(N)=C(OC)C3=O)c(N)c(-c2ccc(OC)c(OC)c2O)c1C	12	/	-19	20µM*
Cc1ccc(N2C(=O)NC(=O)/C(=C\c3ccc(N4CCOCC4)cc3)C2=O)cc1	12	-9%	5	?
S=C(Nc1ccccc1)N1CCN(c2ccccn2)CC1	7	3%	-11	?
COc1cc2c(c(OC)c1OC)-c1ccc(O)c(=O)cc1[C@H](N)CC2	/	/	/	7.9µM*
CN(C)[C@@H]1C(=O)C(C(N)=O)=C(O)[C@@]2(O)C(=O)C3=C(O)c4c(O)ccc(Cl)c4[C@@](C)(O)[C@H]3C[C@@H]12	-7	/	-11	/
O=C1NO[C@H]2[C@@H]1CN[C@@H]2C(=O)O	/	/	/	-20%
O=C(O)Cc1cccnc1C(=O)O	/	/	/	1.6µM*
NC(Cc1ccc(Cl)cc1)c1csc(Nc2ccccn2)n1 (stereo not drawn)	?	/	-68*	/
O=C(N/N=C/c1c(O)n(CCc2ccc(F)cc2)c(=O)[nH]c1=O)c1ccncc1	?	/	-1	?
SMILES	Six1-Eya2 inh	L3MBTL1 inh	CtBP-E1A inh	JMJD2E inh
CC1C(=O)OC2O[C@]3(C)CC[C@H]4C(C)CCC1[C@]24OO3 (stereo partly drawn)	/	/	/	8%
Cc1cc(/C=C2\C(=O)NC(=O)N(c3ccc(Br)cc3)C2=O)c(C)n1-c1cc(C(=O)O)cc(C(=O)O)c1	-84*	/	/	/
COc1cccc(N2CCN(Cc3cccc(Cl)c3)CC2)c1	-15	-10%	-11	-11%
COC(=O)C12C/C=C\Cc3ccccc3[C@@H]1CNC2=O (stereo partly drawn)	/	/	/	-8%
CC(N)C(O)c1ccc(O)c(O)c1 (stereo not drawn)	/	/	/	16µM*
COc1cccc(-n2c(/C=C/c3ccc(O)c(O)c3)nc3ccccc3c2=O)c1	7	-7%	-8	32µM*
C[C@@]12CC(c3ccoc3)OC(=O)C1CC[C@@]1(C)C2C2C=C[C@@]1(O)C(=O)O2 (stereo partly drawn)	/	/	/	-5%
CC/C=C\C/C=C\C/C=C\C/C=C\C/C=C\CCCC(=O)NCCc1ccc(O)c(O)c1	/	/	/	2%
COc1ccc(Cn2c(O)c(/C=N/NC(=O)c3ccncc3)c(=O)[nH]c2=O)cc1	?	-8%	?	7.9µM*
CS(=N)(=O)CC[C@@H](N)C(=O)O (stereo partly drawn)	/	/	/	2%[25.5 µM]
CC(=O)N1CC2CC(C1)c1cccc(=O)n1C2 (stereo not drawn)	/	/	/	9%
COc1cc(C(=O)N/N=C/c2ccc(OC(=O)N3CCOCC3)cc2)cc(OC)c1OC	5	4%	/	28µM*
CCN(CC)c1ccc(N=Cc2c(O)n(Cc3ccccc3)c(=O)[nH]c2=O)cc1	-72*!	-7%	48	3%
CCN1C(=O)C(=C2C=C(C)N(Cc3ccco3)C(C)=C2)C(=O)N(CC)C1=S	15	38%	11	-17%
O=C1NC(=O)N(Cc2ccc(F)cc2)C(=O)/C1=C\c1ccc([N+](=O)[O-])s1	?	/	-10	28µM*
CC[C@H](Oc1ccc(Cl)cc1)C(=O)OC1C[C@H]2CC[C@@H](C1)N2C (stereo partly drawn)	/	/	/	6%
COc1ccc(-n2c(-c3ccc(C)cc3)nc3ccccc3c2=O)cc1	-1	-18%	3	-5%
N#CC(C#N)=Cc1cc(O)c(O)c(O)c1	/	/	/	2µM*
Cc1ccc(/C=C2\C(=O)NC(=S)N(c3ccc(F)cc3)C2=O)o1	6	16µM*	/	/
COC(=O)C12CC3=CC(CC3=O)Cc3ccccc3[C@@H]1CNC2=O (stereo partly drawn)	/	/	/	0%
CCN1C(=O)C(=C/C=C/c2ccco2)C(=O)N(CC)C1=S	?	13µM*	3	16µM*
C/C(=N\NC(=O)c1ccccc1)c1c(O)n(Cc2ccccc2)c(=O)[nH]c1=O	-10	/	-2	25µM*

Screening data from PubChem BioAssay.
